Data taken from the supplement of paper PMC10849652.
Targets with a hit are over-represented here; the source holds about 8,800 in all. About 0.5% of all pairs of compound and target were hits. Values without a mark were called inactive.

Legend:
Test in all cases: log2 fold change, soluble protein after heating vs DMSO (PISA); higher = thermal stabilisation; K562 lysate, 10 uM; active = over 0.2 and 3.5 SD of the protein, either way, in both replicates (recomputed)
erlotinib = compound: C#Cc1cccc(Nc2ncnc3cc(OCCOC)c(OCCOC)cc23)c1 [erlotinib]
Summary of the method: (§1)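 To prepare the extract, K562 pellets were dounce-homogenised in PBS pH 7.4 with 1 mM MgCl2, giving crude material at 1 mg/mL protein. This was treated with 10 μM compound for 30 min, then heated in aliquots for 3 min over 48°C-58°C before pooling and addition of NP-40 to 0.5% at 4°C. Centrifugation at 21,000xg for 90 min left soluble protein in the supernatant, which TMTpro 16plex LC-MS/MS quantified with equalised channel sums. Results are log-two fold changes in thermal stability compared with solvent controls, from duplicates.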

[1] = compound: C/C(=N\NC(=O)C1=CC(=CC=C1)S(=O)(=O)N2CCOCC2)/C3=C(C=CC(=C3)Cl)O
Summary of the method: as §1

[2] = compound: C1=CC(=CC=C1C2=NC3=C(N2)C=C(C=C3)C(=O)N)OC4=CC=C(C=C4)Cl
Summary of the method: as §1

[3] = compound: C1=CC2=C(C=CC(=C2)/C=C\3/C(=O)NC(=NCC4=CC=CS4)S3)N=C1
Summary of the method: as §1

[4] = compound: C1=CC2=NC=CN=C2C=C1/C=C/3\C(=O)NC(=O)S3
Summary of the method: as §1

[5] = compound: C1=CC=C(C=C1)C2=NC(=C(N2)C3=CC=NC=C3)C4=CC(=C(C=C4)Cl)O
Summary of the method: as §1

[6] = compound: C1=CC=C2C(=C1)C3=NNC4=CC=CC(=C43)C2=O
Summary of the method: as §1

[7] = compound: C1CCN(C1)C(=O)NC2=CC=CC(=C2)NC3=NC=C(C(=N3)NCCC4=CN=CN4)Br
Summary of the method: as §1

[8] = compound: C1CN(CCC1(CC2=CC=C(C=C2)Cl)N)C3=NC=NC4=C3C=CN4
Summary of the method: as §1

IRAK-1-4 Inhibitor I = compound: C1COCCN1CCN2C3=CC=CC=C3N=C2NC(=O)C4=CC(=CC=C4)[N+](=O)[O-] [IRAK-1-4 Inhibitor I]
Summary of the method: as §1

ibrutinib = compound: C=CC(=O)N1CCC[C@@H](n2nc(-c3ccc(Oc4ccccc4)cc3)c3c(N)ncnc32)C1 [ibrutinib]
Summary of the method: as §1

[9] = compound: CC(=O)c1cnc2ccc(-c3cc(Cl)c(O)c(Cl)c3)nc2c1N[C@H]1CC[C@H](CN(C)C)CC1
Summary of the method: as §1

ralimetinib = compound: CC(C)(C)Cn1c(N)nc2ccc(-c3[nH]c(C(C)(C)C)nc3-c3ccc(F)cc3)nc21 [ralimetinib]
Summary of the method: as §1

[10] = compound: CC(C)(O)CC(=O)NCCn1ccc2ncnc(Nc3ccc(Oc4cccc(C(F)(F)F)c4)c(Cl)c3)c21
Summary of the method: as §1

[11] = compound: CC(C)C1=C2N=C(C=C(N2N=C1)NCC3=CC=CC=C3)NCCCCCCN
Summary of the method: as §1

[12] = compound: CC1=C(C(CC(=O)N1)C2=CC=C(C=C2)C(F)(F)F)C(=O)NC3=C(C=C4C(=C3)C=NN4)F
Summary of the method: as §1

[13] = compound: CC1=C(C2=C(C=C1)C(=O)C3=CC=CC=C3N2CCCN)C
Summary of the method: as §1

[14] = compound: CC1=C(C=C(C=C1)NC(=O)C2=CC(=CC=C2)C(C)(C)C#N)NC3=CC4=C(C=C3)N=CN(C4=O)C
Summary of the method: as §1

[15] = compound: CC1=C(C=C(C=C1)NC(=O)C2=CC(=CC=C2)N(C)C)NC(=O)C3=CC=C(C=C3)O
Summary of the method: as §1

[16] = compound: CC1=CC=C(C=C1)SC2=C3C=C(SC3=CN=C2)C(=O)N
Summary of the method: as §1

UniProt Q9BT30, sequence (Q9BT30 whole entry, looked up): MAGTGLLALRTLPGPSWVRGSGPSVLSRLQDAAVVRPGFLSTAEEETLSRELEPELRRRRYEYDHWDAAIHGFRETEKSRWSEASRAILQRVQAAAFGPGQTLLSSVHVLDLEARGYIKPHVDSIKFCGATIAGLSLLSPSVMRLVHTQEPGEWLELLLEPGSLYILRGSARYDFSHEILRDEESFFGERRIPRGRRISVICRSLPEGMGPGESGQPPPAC
UniProt Q9BXX3, sequence (Q9BXX3 whole entry, looked up): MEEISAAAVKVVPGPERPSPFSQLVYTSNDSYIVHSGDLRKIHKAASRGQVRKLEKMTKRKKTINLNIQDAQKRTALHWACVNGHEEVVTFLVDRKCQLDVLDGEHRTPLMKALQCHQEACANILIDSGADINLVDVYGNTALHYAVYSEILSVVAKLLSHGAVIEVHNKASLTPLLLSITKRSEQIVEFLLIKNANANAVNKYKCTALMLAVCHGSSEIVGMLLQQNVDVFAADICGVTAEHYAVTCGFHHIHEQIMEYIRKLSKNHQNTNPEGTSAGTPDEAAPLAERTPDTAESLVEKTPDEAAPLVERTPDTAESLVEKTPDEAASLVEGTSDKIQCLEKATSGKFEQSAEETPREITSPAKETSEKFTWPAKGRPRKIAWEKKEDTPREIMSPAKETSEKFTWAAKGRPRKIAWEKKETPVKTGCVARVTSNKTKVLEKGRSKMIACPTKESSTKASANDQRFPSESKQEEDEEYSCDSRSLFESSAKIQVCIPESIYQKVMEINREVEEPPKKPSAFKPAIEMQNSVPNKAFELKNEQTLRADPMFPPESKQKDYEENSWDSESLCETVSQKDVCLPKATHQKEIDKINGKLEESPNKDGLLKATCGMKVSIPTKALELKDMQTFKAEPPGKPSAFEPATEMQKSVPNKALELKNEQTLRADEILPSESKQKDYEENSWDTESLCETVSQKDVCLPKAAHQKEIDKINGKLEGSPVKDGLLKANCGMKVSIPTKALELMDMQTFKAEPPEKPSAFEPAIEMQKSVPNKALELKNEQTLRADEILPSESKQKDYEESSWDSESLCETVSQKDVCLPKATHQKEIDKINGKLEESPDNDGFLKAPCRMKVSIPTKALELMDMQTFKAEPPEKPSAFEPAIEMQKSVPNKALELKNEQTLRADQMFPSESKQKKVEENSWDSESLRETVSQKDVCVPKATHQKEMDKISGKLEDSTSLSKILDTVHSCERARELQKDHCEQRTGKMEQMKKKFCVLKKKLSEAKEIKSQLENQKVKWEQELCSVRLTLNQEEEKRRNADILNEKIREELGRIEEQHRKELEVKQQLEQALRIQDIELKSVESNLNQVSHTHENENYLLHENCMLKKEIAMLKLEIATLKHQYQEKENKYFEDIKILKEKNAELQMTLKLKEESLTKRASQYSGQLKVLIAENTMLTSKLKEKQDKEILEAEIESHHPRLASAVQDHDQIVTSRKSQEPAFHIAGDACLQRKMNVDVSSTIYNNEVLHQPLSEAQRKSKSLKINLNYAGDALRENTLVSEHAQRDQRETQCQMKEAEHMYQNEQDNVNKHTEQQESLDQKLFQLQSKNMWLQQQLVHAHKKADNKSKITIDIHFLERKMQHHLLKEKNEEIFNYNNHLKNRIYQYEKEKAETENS
UniProt Q9P1F3, sequence (Q9P1F3 whole entry, looked up): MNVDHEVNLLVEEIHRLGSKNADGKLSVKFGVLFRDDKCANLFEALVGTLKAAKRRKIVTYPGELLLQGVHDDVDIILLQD
UniProt Q6AI12, sequence (Q6AI12 whole entry, looked up): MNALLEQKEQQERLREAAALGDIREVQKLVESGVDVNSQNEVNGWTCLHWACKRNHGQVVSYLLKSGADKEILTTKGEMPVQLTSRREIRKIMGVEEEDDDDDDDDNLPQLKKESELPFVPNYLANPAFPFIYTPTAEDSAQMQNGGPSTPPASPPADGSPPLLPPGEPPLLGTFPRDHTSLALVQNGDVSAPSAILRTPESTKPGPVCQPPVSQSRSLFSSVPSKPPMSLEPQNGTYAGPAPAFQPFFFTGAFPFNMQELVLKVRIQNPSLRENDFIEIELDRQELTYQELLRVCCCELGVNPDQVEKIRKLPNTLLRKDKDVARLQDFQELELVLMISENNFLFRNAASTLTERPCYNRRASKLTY
UniProt P54886, sequence (P54886 whole entry, looked up): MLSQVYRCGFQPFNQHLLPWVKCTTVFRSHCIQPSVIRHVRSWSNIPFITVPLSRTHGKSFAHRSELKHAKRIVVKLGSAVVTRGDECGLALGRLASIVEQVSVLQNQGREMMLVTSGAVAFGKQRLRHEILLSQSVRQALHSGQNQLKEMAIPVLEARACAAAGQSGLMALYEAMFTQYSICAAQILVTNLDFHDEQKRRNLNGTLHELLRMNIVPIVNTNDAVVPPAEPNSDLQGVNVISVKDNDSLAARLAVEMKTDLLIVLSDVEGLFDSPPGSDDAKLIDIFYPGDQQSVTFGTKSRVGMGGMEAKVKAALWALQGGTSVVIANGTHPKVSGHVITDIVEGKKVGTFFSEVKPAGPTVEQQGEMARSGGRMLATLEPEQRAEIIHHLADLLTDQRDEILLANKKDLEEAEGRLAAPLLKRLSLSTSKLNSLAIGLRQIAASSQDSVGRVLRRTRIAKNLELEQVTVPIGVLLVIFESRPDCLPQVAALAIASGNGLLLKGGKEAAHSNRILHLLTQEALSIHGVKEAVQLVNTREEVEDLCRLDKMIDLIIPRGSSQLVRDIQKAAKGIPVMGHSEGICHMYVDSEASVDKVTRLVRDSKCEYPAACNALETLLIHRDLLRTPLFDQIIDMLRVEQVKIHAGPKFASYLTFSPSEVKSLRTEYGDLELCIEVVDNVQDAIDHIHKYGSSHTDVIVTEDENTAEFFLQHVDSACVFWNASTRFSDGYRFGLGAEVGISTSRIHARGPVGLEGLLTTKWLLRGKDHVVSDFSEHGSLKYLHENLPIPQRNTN
UniProt Q04771, sequence (Q04771 whole entry, looked up): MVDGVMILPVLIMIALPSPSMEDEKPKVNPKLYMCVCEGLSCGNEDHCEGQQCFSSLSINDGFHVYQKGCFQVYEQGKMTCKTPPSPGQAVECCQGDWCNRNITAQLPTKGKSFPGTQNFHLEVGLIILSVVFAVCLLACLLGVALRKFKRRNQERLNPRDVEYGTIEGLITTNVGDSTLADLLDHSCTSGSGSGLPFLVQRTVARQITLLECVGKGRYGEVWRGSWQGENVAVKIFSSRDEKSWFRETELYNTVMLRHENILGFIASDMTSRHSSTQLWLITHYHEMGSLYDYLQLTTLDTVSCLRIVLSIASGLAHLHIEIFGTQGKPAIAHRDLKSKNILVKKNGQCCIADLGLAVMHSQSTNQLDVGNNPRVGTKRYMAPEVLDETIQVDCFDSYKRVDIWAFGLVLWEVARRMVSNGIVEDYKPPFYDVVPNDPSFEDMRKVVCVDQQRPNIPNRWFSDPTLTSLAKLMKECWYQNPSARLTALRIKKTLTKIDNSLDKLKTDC
UniProt P53396, sequence (P53396 whole entry, looked up): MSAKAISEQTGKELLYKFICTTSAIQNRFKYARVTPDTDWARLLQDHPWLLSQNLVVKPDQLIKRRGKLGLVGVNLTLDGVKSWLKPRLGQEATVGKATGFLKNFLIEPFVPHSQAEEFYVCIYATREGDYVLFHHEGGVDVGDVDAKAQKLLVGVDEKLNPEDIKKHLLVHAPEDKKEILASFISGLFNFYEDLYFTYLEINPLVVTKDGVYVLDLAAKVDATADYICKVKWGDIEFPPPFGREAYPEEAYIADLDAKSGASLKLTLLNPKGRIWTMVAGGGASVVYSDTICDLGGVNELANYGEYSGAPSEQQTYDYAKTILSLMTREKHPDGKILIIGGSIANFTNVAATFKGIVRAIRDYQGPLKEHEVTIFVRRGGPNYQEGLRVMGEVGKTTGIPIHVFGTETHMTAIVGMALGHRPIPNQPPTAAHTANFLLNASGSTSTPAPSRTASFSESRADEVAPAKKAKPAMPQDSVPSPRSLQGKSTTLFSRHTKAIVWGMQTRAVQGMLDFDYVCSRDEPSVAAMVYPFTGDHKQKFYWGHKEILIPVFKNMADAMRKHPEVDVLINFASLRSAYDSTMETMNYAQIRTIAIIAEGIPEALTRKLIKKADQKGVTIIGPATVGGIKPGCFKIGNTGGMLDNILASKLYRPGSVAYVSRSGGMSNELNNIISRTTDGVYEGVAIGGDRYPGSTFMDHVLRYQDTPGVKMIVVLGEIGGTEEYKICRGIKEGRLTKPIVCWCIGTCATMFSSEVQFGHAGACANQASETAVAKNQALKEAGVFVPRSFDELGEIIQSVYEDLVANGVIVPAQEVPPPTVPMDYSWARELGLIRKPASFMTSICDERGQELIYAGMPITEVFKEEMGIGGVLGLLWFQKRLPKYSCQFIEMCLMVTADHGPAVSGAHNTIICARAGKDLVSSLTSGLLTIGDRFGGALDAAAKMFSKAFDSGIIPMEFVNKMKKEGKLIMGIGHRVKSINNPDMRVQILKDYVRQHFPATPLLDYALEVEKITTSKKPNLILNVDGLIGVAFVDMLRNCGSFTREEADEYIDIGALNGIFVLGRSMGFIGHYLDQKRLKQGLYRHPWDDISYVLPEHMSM
UniProt Q9BQI0, sequence (Q9BQI0 whole entry, looked up): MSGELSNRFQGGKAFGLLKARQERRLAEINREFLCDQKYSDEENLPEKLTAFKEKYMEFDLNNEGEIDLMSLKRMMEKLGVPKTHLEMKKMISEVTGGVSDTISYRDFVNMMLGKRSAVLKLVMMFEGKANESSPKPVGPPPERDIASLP
UniProt P27216, sequence (P27216 whole entry, looked up): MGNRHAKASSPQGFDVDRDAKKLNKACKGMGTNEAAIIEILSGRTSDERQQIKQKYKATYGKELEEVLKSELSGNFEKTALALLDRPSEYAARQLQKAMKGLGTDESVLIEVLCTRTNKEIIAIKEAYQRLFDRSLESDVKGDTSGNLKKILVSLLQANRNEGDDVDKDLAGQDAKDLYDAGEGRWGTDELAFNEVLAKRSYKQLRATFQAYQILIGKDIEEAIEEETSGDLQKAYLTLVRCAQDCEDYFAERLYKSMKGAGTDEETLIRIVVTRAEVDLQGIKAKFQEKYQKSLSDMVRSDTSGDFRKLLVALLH

Target	log2 fold change (erlotinib)	log2 fold change [1]	log2 fold change [2]	log2 fold change [3]	log2 fold change [4]	log2 fold change [5]	log2 fold change [6]	log2 fold change [7]	log2 fold change [8]	log2 fold change (IRAK-1-4 Inhibitor I)	log2 fold change (ibrutinib)	log2 fold change [9]	log2 fold change (ralimetinib)	log2 fold change [10]	log2 fold change [11]	log2 fold change [12]	log2 fold change [13]	log2 fold change [14]	log2 fold change [15]	log2 fold change [16]
ACACA isoform 4 (UniProt Q13085)	0.024	0.039	-0.029	-0.012	0.011	0.019	-0.047	0.003	0.024	0.005	0.038	0.021	0.041	0.013	0.01	-0.027	-0.002	0.021	0.048	0.035
ABL2 (UniProt P42684)	-0.046	0.068	0.053	-0.014	-0.013	0.045	-0.003	-0.065	-0.141	-0.068	0.586 (active)	0.078	0.005	0.002	0.002	-0.057	-0.112	0.154	0.093	-0.046
ALDH3A1 (UniProt P30838)	0.147	–	0.257	–	–	0.147	–	–	–	0.059	–	-0.197	-0.274	-0.259	0.04	–	1.23 (active)	0.432	-0.001	-0.119
AIF1L (UniProt Q9BQI0)	-0.035	–	-0.008	–	-0.014	0.012	–	0.329	-0.008	-0.049	0.169	0.032	0.029	-0.003	-0.105	-0.012	0.159	-0.014	-0.005	-0.013
ALG13 isoform 2 (UniProt Q9NP73)	–	–	–	–	–	–	–	–	–	–	–	–	–	–	–	0.03	–	–	–	–
ACVR1 (UniProt Q04771)	–	–	–	–	0.074	–	–	–	–	–	-0.047	–	–	–	–	-0.152	-0.02	–	–	–
ADK, A0A5F9ZH76	–	–	–	–	0	–	–	–	–	–	0.168	0.005	–	–	–	-0.156	–	–	–	0
ALDH18A1 isoform 2 (UniProt P54886)	–	-0.298	–	-0.142	–	0.092	-0.05	–	–	0.046	–	–	-0.308	-0.245	–	–	-0.378	0.03	0.19	–
ANKRD30A (UniProt Q9BXX3)	–	–	–	–	0.035	-0.06	–	0.415	0.144	-0.176	-0.01	0.77	0.014	0.088	–	0.007	0.038	-0.088	0.077	-0.177
ANKRD44 isoform 2 (UniProt Q8N8A2)	-0.034	-0.035	0.002	-0.083	-0.016	–	-0.257	-0.059	-0.032	–	-0.131	0.067	–	–	-0.026	0.075	–	–	–	-0.029
ACLY isoform 2 (UniProt P53396)	–	-0.122	–	0.002	-0.018	0.012	-0.034	-0.027	-0.029	-0.053	-0.015	0.028	-0.022	0.07	–	0.008	–	0.018	-0.008	-0.01
ABRACL (UniProt Q9P1F3)	-0.013	–	0.056	–	0.103	–	–	–	–	–	0.109	-0.179	–	–	0.001	-0.112	0.142	0.051	–	0.015
ANXA13 isoform 2 (UniProt P27216)	-0.078	0.111	-0.121	-0.019	-0.083	-0.029	0.029	–	–	-0.174	0.051	0.092	0.022	0.169	-0.057	-0.034	0.062	0.053	-0.001	0.06
ANKRD40 (UniProt Q6AI12)	0.085	-0.269	0.093	-0.143	0.232	0.065	-0.163	0.296	0.203	-0.091	0.008	–	0.062	0.05	0.051	0.027	-0.231	0.075	0.087	–
ALKBH7 (UniProt Q9BT30)	-0.169	–	-0.02	–	–	0	–	-0.033	0.027	-0.04	–	–	0.116	0.09	-0.085	0.256	-0.012	0.077	0.019	–
